Results as given in PubChem BioAssay AID1159580 (chemical genetic matrix, 2015).
The whole screen tested about 5,500 compounds, of which about 2,000 (36%) were called active. Not shown: some 18% with an inconclusive outcome. Rule as the data show it: active = normalized growth mostly below about 0.91 (no sharp cut-off); inconclusive = no clear call, values can overlap the other calls; inactive = mostly above about 0.92. The list shows a part of the results.

Assay: chemical genetic growth profiling, strain panel (AID 1159580);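 also: tested at 20 µM; growth read once vehicle control cultures reached saturation at 30 °C; 1 = growth at the plate median or of vehicle wells; lower values mean less growth of the strain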
Conditions: growth OD

Measured: normalized growth

Oc1c(I)cc(I)c2cccnc12
active: S. cerevisiae deletion strains, locus YJL187C, strain SWE1, active compounds read low 0.0737 | S. cerevisiae deletion strains, locus YJR043C, strain POL32, active compounds read low 0.08 | S. cerevisiae deletion strains, locus YJR066W, strain TOR1, active compounds read low 0.106 | S. cerevisiae deletion strains, locus YKL009W, strain mrt4, active compounds read low 0.274 | S. cerevisiae deletion strains, locus YKL068W, active compounds read low 0.479 | S. cerevisiae deletion strains, locus YKL085W, strain MDH1 (second series), active compounds read low 0.253 | S. cerevisiae deletion strains, locus YKL085W, strain MDH1, active compounds read low 0.253 | S. cerevisiae deletion strains, locus YKL160W, strain elf1, active compounds read low 0.0775 | S. cerevisiae deletion strains, locus YKL190W, strain CNB1, active compounds read low 0.0667 | S. cerevisiae deletion strains, locus YKR001C, strain vps1, active compounds read low 0.1 | S. cerevisiae deletion strains, locus YKR026C, strain gcn3, active compounds read low 0.0967 | S. cerevisiae deletion strains, locus YKR091W, strain srl3, active compounds read low 0.129 | S. cerevisiae deletion strains, locus YLL001W, strain dnm1, active compounds read low 0.085 | S. cerevisiae deletion strains, locus YLL026W, active compounds read low 0.652 | S. cerevisiae deletion strains, locus YLL041C, strain sdh2, active compounds read low 0.083 | S. cerevisiae deletion strains, locus YLR027C, strain aat2, active compounds read low 0.0875 | S. cerevisiae deletion strains, locus YLR039C, strain RIC1, active compounds read low 0.156 | S. cerevisiae deletion strains, locus YLR058C, strain SHM2, active compounds read low 0.0693 | S. cerevisiae deletion strains, locus YLR102C, strain apc9, active compounds read low 0.0939 | S. cerevisiae deletion strains, locus YLR113W, strain HOG1, active compounds read low 0.128 | S. cerevisiae deletion strains, locus YLR221C, strain rsa3, active compounds read low 0.118 | S. cerevisiae deletion strains, locus YLR258W, strain gsy2, active compounds read low 0.0729 | S. cerevisiae deletion strains, locus YLR262C, strain YPT6 (second series), active compounds read low 0.109 | S. cerevisiae deletion strains, locus YLR262C, strain YPT6, active compounds read low 0.184 | S. cerevisiae deletion strains, locus YLR268W, strain sec22, active compounds read low 0.104 | S. cerevisiae deletion strains, locus YLR320W, strain mms22, active compounds read low 0.111 | S. cerevisiae deletion strains, locus YLR330W, strain CHS5, active compounds read low 0.0767 | S. cerevisiae deletion strains, locus YLR342W, strain FKS1 (second series), active compounds read low 0.0828 | S. cerevisiae deletion strains, locus YLR342W, strain FKS1, active compounds read low 0.0814 | S. cerevisiae deletion strains, locus YLR357W, strain rsc2, active compounds read low 0.178 | S. cerevisiae deletion strains, locus YLR370C, strain arc18, active compounds read low 0.0851 | S. cerevisiae deletion strains, locus YLR371W, strain rom2, active compounds read low 0.137 | S. cerevisiae deletion strains, locus YLR384C, strain iki3, active compounds read low 0.0849 | S. cerevisiae deletion strains, locus YLR418C, strain cdc73, active compounds read low 0.16 | S. cerevisiae deletion strains, locus YML016C, strain PPZ1, active compounds read low 0.0635 | S. cerevisiae deletion strains, locus YML032C, strain rad52, active compounds read low 0.115 | S. cerevisiae deletion strains, locus YML120C, strain ndi1, active compounds read low 0.0935 | S. cerevisiae deletion strains, locus YML124C, strain tub3, active compounds read low 0.0977 | S. cerevisiae deletion strains, locus YMR058W, strain fet3, active compounds read low 0.0746 | S. cerevisiae deletion strains, locus YMR078C, strain ctf18, active compounds read low 0.11 | S. cerevisiae deletion strains, locus YMR125W, strain sto1, active compounds read low 0.112 | S. cerevisiae deletion strains, locus YMR129W, active compounds read low 0.256 | S. cerevisiae deletion strains, locus YMR205C, strain PFK2, active compounds read low 0.108 | S. cerevisiae deletion strains, locus YMR223W, strain ubp8, active compounds read low 0.108 | S. cerevisiae deletion strains, locus YMR231W, strain pep5, active compounds read low 0.105 | S. cerevisiae deletion strains, locus YMR307W, strain GAS1, active compounds read low 0.145 | S. cerevisiae deletion strains, locus YNL067W, strain RPL9B, active compounds read low 0.0655 | S. cerevisiae deletion strains, locus YNL071W, strain lat1, active compounds read low 0.236 | S. cerevisiae deletion strains, locus YNL183C, strain NPR1, active compounds read low 0.103 | S. cerevisiae deletion strains, locus YNL209W, strain ssb2, active compounds read low 0.0737 | S. cerevisiae deletion strains, locus YNL233W, strain BNI4, active compounds read low 0.073 | S. cerevisiae deletion strains, locus YNL248C, strain rpa49, active compounds read low 0.11 | S. cerevisiae deletion strains, locus YNL250W, strain rad50, active compounds read low 0.0949 | S. cerevisiae deletion strains, locus YNL271C, strain bni1, active compounds read low 0.177 | S. cerevisiae deletion strains, locus YNL298W, strain CLA4, active compounds read low 0.271 | S. cerevisiae deletion strains, locus YNL307C, strain MCK1, active compounds read low 0.115 | S. cerevisiae deletion strains, locus YNL322C, strain KRE1 (second series), active compounds read low 0.128 | S. cerevisiae deletion strains, locus YNL322C, strain KRE1, active compounds read low 0.0647 | S. cerevisiae deletion strains, locus YNR049C, strain mso1, active compounds read low 0.0812 | S. cerevisiae deletion strains, locus YNR052C, strain pop2, active compounds read low 0.0966 | S. cerevisiae deletion strains, locus YOL147C, strain pex11, active compounds read low 0.0953 | S. cerevisiae deletion strains, locus YOR001W, strain rrp6, active compounds read low 0.21 | S. cerevisiae deletion strains, locus YOR061W, strain CKA2, active compounds read low 0.0666 | S. cerevisiae deletion strains, locus YOR069W, strain VPS5, active compounds read low 0.0731 | S. cerevisiae deletion strains, locus YOR070C, strain gyp1, active compounds read low 0.575 | S. cerevisiae deletion strains, locus YOR080W, strain dia2, active compounds read low 0.09 | S. cerevisiae deletion strains, locus YOR083W, strain WHI5, active compounds read low 0.112 | S. cerevisiae deletion strains, locus YOR106W, strain vam3, active compounds read low 0.0906 | S. cerevisiae deletion strains, locus YOR136W, strain idh2, active compounds read low 0.156 | S. cerevisiae deletion strains, locus YOR144C, strain elg1, active compounds read low 0.0898 | S. cerevisiae deletion strains, locus YOR184W, strain ser1, active compounds read low 0.133 | S. cerevisiae deletion strains, locus YOR231W, strain MKK1, active compounds read low 0.14 | S. cerevisiae deletion strains, locus YOR265W, strain rbl2, active compounds read low 0.0593 | S. cerevisiae deletion strains, locus YOR270C, strain vph1, active compounds read low 0.129 | S. cerevisiae deletion strains, locus YOR290C, strain snf2, active compounds read low 0.0939 | S. cerevisiae deletion strains, locus YOR316C, strain cot1, active compounds read low 0.0886 | S. cerevisiae deletion strains, locus YPL051W, strain arl3, active compounds read low 0.0895 | S. cerevisiae deletion strains, locus YPL078C, strain atp4, active compounds read low 0.0936 | S. cerevisiae deletion strains, locus YPL106C, strain sse1, active compounds read low 0.16 | S. cerevisiae deletion strains, locus YPL240C, strain hsp82, active compounds read low 0.0764 | S. cerevisiae deletion strains, locus YPL256C, strain CLN2, active compounds read low 0.15 | S. cerevisiae deletion strains, locus YPR119W, strain clb2, active compounds read low 0.0998 | S. cerevisiae deletion strains, locus YPR141C, strain kar3, active compounds read low 0.235 | S. cerevisiae deletion strains, locus YPR163C, strain tif3, active compounds read low 0.107 | S. cerevisiae deletion strains, locus YPR167C, strain met16, active compounds read low 0.103 | S. cerevisiae deletion strains, strain wtn01, active compounds read low 0.116 | S. cerevisiae strains, strain wild type, active compounds read low 0.0715
inactive: S. cerevisiae deletion strains, locus YOL012C, strain htz1 0.333
